C diff HTS = inhibitors of Clostridium difficile growth; Clostridium difficile clinical isolate growth, OD600, 24 h; active compounds read low; growth activity, negative = inhibition, % at 16 µg/mL (by protocol); hit rate 0.25% among 86,000; AID 1259249;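 active = mean growth activity at or below -80% and every replicate also at or below -80%; inconclusive = mean at or below -80% but some replicate above -80%; inactive = mean growth activity above -80%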
Pf Dd2 inh = P. falciparum Dd2 growth inhibition; activity change, % at 10 µM; hit rate 2.3% among 94,000; SYBR Green, 72 h; active compounds read low; in the data active = activity change below about -80%; inconclusive = no clear call, values can overlap the other calls
T cruzi growth-1 = inhibitors of T. cruzi proliferation | hit rate 5.9% among 77,000 | AID 624255 | inhibition, % at 8.34 µM | T. cruzi beta-gal in NIH3T3, GalScreen luminescence, 90 h;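 active = mean inhibition above about 93%, with at least 55% of replicates each passing it, limit read from the data, passing the limit was not always enough; inconclusive = only one of those two conditions holds; inactive = neither condition holds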
T cruzi growth-2 = inhibitors of T. cruzi proliferation; hit rate 72% among 5,600; inhibition, % at 8.35 µM; T. cruzi beta-gal in NIH3T3, GalScreen luminescence, 90 h; shares compounds with T cruzi growth-1;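 active = mean replicate inhibition above about 95% and at least 55% of replicates individually reaching it, limit read from the data; inconclusive = only one of the two criteria is met; inactive = neither criterion is met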
T cruzi growth-3 = inhibitors of T. cruzi proliferation; shares compounds with T cruzi growth-1; T. cruzi beta-gal in NIH3T3, GalScreen luminescence, 90 h; inhibition, % at 2.09 µM; hit rate 21% among 5,600; AID 651740;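 active = mean inhibition above about 95%, with at least 55% of replicates also reaching it, limit read from the data; inconclusive = meets just one of the two conditions; inactive = meets neither condition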
NIH3T3 tox = kills mouse NIH/3T3 fibroblasts; shares compounds with T cruzi growth-1; NIH/3T3 viability, CellTiter-Glo ATP luminescence, 90 h; cytotoxicity (signal decrease), % at 8.35 µM; hit rate 14% among 5,600;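 active = mean signal decrease across replicates above about 35% based on untreated-well scatter, with enough replicates individually passing, limit read from the data; inconclusive = no rule stated though some were filed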
3T3 cytotox 2 = cytotoxicity in mouse NIH/3T3 fibroblasts | shares compounds with T cruzi growth-1 | NIH/3T3 viability, CellTiter-Glo ATP luminescence, 90 h | inhibition, % at 24.9 µM | hit rate 56% among 5,600 | AID 651744;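 active = mean loss of cell viability signal at or above a set limit, and enough replicates individually reaching it; inconclusive = meets only the mean limit or only the replicate share; inactive = meets neither condition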
Large screens that a line does not name were inactive (follow-up assays come after a bar, where shown). Only some compounds are listed: those with a hit (about 6.7% of all), similar ones and a draw of the others.

O=C(Cc1ccncc1)NCC[C@H]1CC[C@@H](NC(=O)Nc2ccc(Cl)cc2)[C@H](CO)O1	none
O=C(NCC1CC1)[C@H]1[C@H](CO)[C@H]2Cn3c(ccc(C4=CCCCC4)c3=O)[C@H]2N1Cc1ccccc1F	T cruzi growth-1 99 | T cruzi growth-2 inactive | T cruzi growth-3 inactive | NIH3T3 tox inactive | 3T3 cytotox 2 66
CCCc1cn([C@H]2C[C@@H]3O[C@@H](CO)CC[C@@H]3O[C@@H]2CCc2ccc(-c3ccc(OC)cc3)cc2)nn1	Pf Dd2 inh inconclusive (no result: T cruzi growth-1)
C[C@H](CO)N1C[C@H](C)[C@@H](CN(C)C(=O)c2ccncc2)Oc2ncc(C3=CCCCC3)cc2C1=O	none
Cc1ccc(-c2ccc([C@@H]3[C@H](CO)N4CCCCN(C(=O)Nc5ccccc5)C[C@@H]34)cc2)cc1	C diff HTS -92, T cruzi growth-1 inconclusive | T cruzi growth-2 105 | T cruzi growth-3 106 | NIH3T3 tox 120 | 3T3 cytotox 2 105
C[C@H](O)C#Cc1ccc([C@@H]2[C@@H](CO)N3CCCCN(C(=O)c4cccc(F)c4)C[C@@H]23)cc1	none
C[C@@H]1CCCCO[C@H](CN(C)S(=O)(=O)c2ccc(F)cc2)[C@H](C)CN([C@H](C)CO)C(=O)c2cc(NS(=O)(=O)c3ccc(F)cc3)ccc2O1	Pf Dd2 inh inconclusive, T cruzi growth-1 114.8 | T cruzi growth-2 105.6 | T cruzi growth-3 inconclusive | NIH3T3 tox inactive | 3T3 cytotox 2 inactive
CO[C@H]1CN(C)C(=O)c2cc(NC(=O)C3CCC3)ccc2OC[C@H](C)N(Cc2cccnc2)C[C@@H]1C	none (no result: C diff HTS)
COc1ccc(NC(=O)N(C)C[C@@H]2Oc3ccc(NC(=O)Nc4ccc(F)cc4)cc3CC(=O)N([C@@H](C)CO)C[C@@H]2C)cc1	none
CC(C)NC(=O)Nc1ccc2c(c1)C(=O)N([C@H](C)CO)C[C@@H](C)[C@@H](CN(C)Cc1ccc3c(c1)OCO3)OCCCC[C@H](C)O2	none
CCCc1cn(CC[C@@H]2CC[C@H](NC(=O)C3CCCCC3)[C@@H](CO)O2)nn1	none (no result: C diff HTS)
C[C@@H]1CCCCO[C@H](CN(C)Cc2ccc3c(c2)OCO3)[C@H](C)CN([C@@H](C)CO)C(=O)c2cc(NC(=O)Nc3ccc(F)cc3)ccc2O1	T cruzi growth-1 105 | T cruzi growth-2 105 | T cruzi growth-3 103 | NIH3T3 tox inactive | 3T3 cytotox 2 104
C[C@H](CO)N1C[C@H](C)[C@H](CN(C)S(=O)(=O)c2ccc(C#N)cc2)Oc2ncc(/C=C/c3ccccc3)cc2C1=O	none
C[C@@H]1CN([C@H](C)CO)C(=O)CCCn2cc(nn2)CO[C@@H]1CN(C)Cc1cccc(O)c1	none
C[C@@H]1CN([C@H](C)CO)C(=O)c2cc(NC(=O)Nc3ccc(F)cc3)ccc2O[C@@H](C)CCCCO[C@@H]1CN(C)Cc1ccncc1	none (no result: C diff HTS)
Cc1noc(C)c1NC(=O)N(C)C[C@@H]1Oc2c(NS(C)(=O)=O)cccc2C(=O)N([C@@H](C)CO)C[C@H]1C	none
CN1[C@@H]2c3ccc(-c4ccc(F)cc4)c(=O)n3C[C@H]1[C@H](CO)[C@H]2C(=O)NC1CCCCC1	none
N#C[C@@H]1[C@@H](c2ccc(C#CC3CCCCC3)cc2)[C@H](CO)N1S(=O)(=O)c1ccccc1	none
CCc1csc(N2[C@H](C#N)[C@H](c3ccc(C4=CCCC4)cc3)[C@@H]2CO)n1	T cruzi growth-1 102 | T cruzi growth-2 107 | T cruzi growth-3 112 | NIH3T3 tox inactive | 3T3 cytotox 2 36
O=S(=O)(NC[C@@H]1N[C@@H](CO)[C@@H]1c1ccccc1)c1ccccc1	none
Cc1ccccc1S(=O)(=O)N1CC[C@@H]2[C@H]1c1cc(-c3cccc(C#N)c3)ccc1N[C@@H]2CO	none
CC(C)C#Cc1ccc2c(c1)O[C@H](CN(C)C(=O)C1CCC1)[C@H](C)CN([C@@H](C)CO)S2(=O)=O	none (no result: C diff HTS)
CC=Cc1ccc2n(c1=O)C[C@H]1[C@H](CO)[C@@H](C(=O)NCc3ccccc3Cl)N(S(C)(=O)=O)[C@@H]21 (mixture of isomers)	T cruzi growth-1 107.4 (no result: Pf Dd2 inh) | T cruzi growth-2 inactive | T cruzi growth-3 inactive | NIH3T3 tox inactive | 3T3 cytotox 2 inactive
C[C@H](CO)N1C[C@H](C)[C@H](CN(C)Cc2ccc(C(=O)O)cc2)Oc2c(cccc2N(C)C)C1=O	none
COc1ccc(S(=O)(=O)Nc2cccc3c2O[C@H](CN(C)Cc2ccc(C(=O)Nc4ccccc4N)cc2)[C@@H](C)CN([C@H](C)CO)C3=O)cc1	none
COc1ccc(NC(=O)N2CCCCN3[C@@H](CO)[C@@H](c4ccc(C5=CCCC5)cc4)[C@@H]3C2)cc1	none
C[C@@H]1CCCCO[C@@H](CN(C)S(=O)(=O)c2ccc(F)cc2)[C@@H](C)CN([C@H](C)CO)C(=O)c2cc(NC(=O)Nc3ccc(C(F)(F)F)cc3)ccc2O1	Pf Dd2 inh -82, T cruzi growth-1 104 (no result: C diff HTS) | T cruzi growth-2 111 | T cruzi growth-3 106 | NIH3T3 tox inconclusive | 3T3 cytotox 2 62
CS(=O)(=O)N1CCCCN2[C@H](CO)[C@H](c3ccc(C4=CCCC4)cc3)[C@@H]2C1	none
O=C(O)[C@@H]1[C@@H](CO)[C@@H]2Cn3c(ccc(C4=CCCCC4)c3=O)[C@@H]2N1Cc1ccccc1F	none
C[C@H]1CN([C@@H](C)CO)S(=O)(=O)c2ccc(-c3ccncc3)cc2O[C@@H]1CN(C)C(=O)Nc1ccc(C(F)(F)F)cc1	T cruzi growth-1 102 | T cruzi growth-2 104 | T cruzi growth-3 inactive | NIH3T3 tox inactive | 3T3 cytotox 2 79
COc1ccc(-c2cn(CC[C@H]3CC[C@@H](NS(=O)(=O)c4ccccc4C)[C@@H](CO)O3)nn2)cc1	T cruzi growth-1 107 | T cruzi growth-2 103 | T cruzi growth-3 inactive | NIH3T3 tox inactive | 3T3 cytotox 2 inactive
CC(C)C#Cc1cnc2c(c1)C(=O)N([C@H](C)CO)C[C@H](C)[C@@H](CN(C)C(=O)CCN1CCCCC1)O2	none (no result: Pf Dd2 inh)
C[C@H](CO)N1C[C@H](C)[C@@H](CN(C)CC2CCCCC2)Oc2ccc(NS(=O)(=O)c3ccc(Cl)cc3)cc2CC1=O	none
C[C@@H]1CN([C@H](C)CO)C(=O)c2cc(NS(=O)(=O)c3ccc(F)cc3)ccc2O[C@@H](C)CCCCO[C@H]1CN(C)S(=O)(=O)c1ccc(Cl)cc1	T cruzi growth-1 inconclusive | T cruzi growth-2 105 | T cruzi growth-3 113 | NIH3T3 tox inactive | 3T3 cytotox 2 inactive
C[C@@H]1CN([C@@H](C)CO)C(=O)Cc2cc(NC(=O)Nc3ccc(F)cc3)ccc2O[C@H]1CN(C)Cc1ccc(-c2ccccc2)cc1	none
COCC(=O)N(C)C[C@H]1Oc2ncc(C3=CCCC3)cc2C(=O)N([C@H](C)CO)C[C@H]1C	none (no result: T cruzi growth-1)
CN(C)C(=O)c1ccc(-c2ccc([C@@H]3[C@H](CO)N4CCCCN(Cc5cccnc5)C[C@@H]34)cc2)cc1	none
O=C(Nc1ccccc1)N1CCCCN2[C@@H](CO)[C@H](c3ccc(-c4ccccc4)cc3)[C@@H]2C1	T cruzi growth-1 99 | T cruzi growth-2 inactive | T cruzi growth-3 inactive | NIH3T3 tox 44 | 3T3 cytotox 2 103
O=C(C[C@H]1CC[C@H]2[C@@H](COC[C@@H](O)CN2Cc2ccccc2)O1)NCc1ccccc1Cl	none (no result: C diff HTS)

Screening data: PubChem, Broad Institute
